Source: PubChem BioAssay (EPA / NIEHS)
Results filed as inconclusive are left out. Activity calls are given as the source filed them. How the source made its calls, unless noted: active means hit-call score of the fitted dose curve at least 0.9, where 1 is the maximum; inactive means score below 0.9.

Assays:
[1] = biological target: human Vitamin D Receptor (VDR), VDR (gene 7421) (UniProt P11473); assay: ATG_VDR_TRANS: Attagene TRANS-FACTORIAL HepG2 Assay for human Vitamin D Receptor (VDR) (AID 2283022; active means hit-call score of the fitted dose curve at least 0.9, where 1 is the maximum)
Sequence of human Vitamin D Receptor (VDR), VDR (gene 7421) (P11473 whole entry, looked up, the tested form may be a part): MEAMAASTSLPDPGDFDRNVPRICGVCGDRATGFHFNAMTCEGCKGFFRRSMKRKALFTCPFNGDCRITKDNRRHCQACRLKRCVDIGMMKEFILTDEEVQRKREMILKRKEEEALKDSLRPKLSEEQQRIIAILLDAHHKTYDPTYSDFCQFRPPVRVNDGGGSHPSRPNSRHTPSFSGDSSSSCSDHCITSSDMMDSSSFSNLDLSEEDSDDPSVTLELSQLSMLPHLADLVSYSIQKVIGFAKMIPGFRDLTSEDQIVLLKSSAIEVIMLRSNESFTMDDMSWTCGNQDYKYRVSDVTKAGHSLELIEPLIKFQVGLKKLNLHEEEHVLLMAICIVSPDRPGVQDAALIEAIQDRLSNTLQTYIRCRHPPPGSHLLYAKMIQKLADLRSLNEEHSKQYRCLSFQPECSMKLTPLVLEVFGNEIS
In short: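 HepG2 cells were transiently transfected with multiple GAL4-UAS reporter units, so signal reflects exogenous chimeric receptor-Gal4 activity. After 24 h compound exposure, reporter mRNA was measured by RT-PCR, fluorescent labelling and capillary electrophoresis, fitted for gain of signal versus DMSO.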

[2] = BSK_3C_SRB: Viability Assessment in the BioMAP Diversity Plus: 3C Assay (AID 2283023); conditions: primary human endothelial cells (HUVEC);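 further: fitted both ways against DMSO so a hit may be signal rise or drop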
In short: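 Primary human umbilical vein endothelial cells in the 3C system were read 24 h after compound dosing. Total protein was stained with 0.1% sulforhodamine B after 10% TCA fixation and read at 560 nm, with bidirectional fitting against DMSO as baseline.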

[3] = read-out: Matrix Metallopeptidase 1 (MMP1), MMP1 (gene 4312); assay: BSK_BE3C_MMP1: BioMAP Diversity Plus: BE3C Assay for Matrix Metallopeptidase 1 (MMP1) Biomarker Activity (AID 2283024); conditions: primary human bronchial epithelial cells; actives raise or lower the signal
In short: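 Human primary bronchial epithelial cells (BE3C system) dosed for 24 h; MMP-1 quantified by ELISA. Bidirectional fit against DMSO; cytotoxicity tracked in parallel cultures by SRB total-protein staining.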

[4] = BSK_3C_Vis: BioMAP Diversity Plus: 3C Assay for Morphology Visualization (AID 2283025); conditions: primary human endothelial cells (HUVEC);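 further: fitted both ways so gain or loss versus DMSO counts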;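 on AC50: light microscopy image of cell morphology used as background control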
In short: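 Human umbilical vein endothelial cell morphology was inspected by light microscopy 24 h after chemical dosing; scored bidirectionally relative to DMSO.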

[5] = read-out: Pselectin, SELP (gene 6403); assay: BSK_4H_Pselectin: BioMAP Diversity Plus: 4H Assay for Pselectin Biomarker Activity (AID 2283026); conditions: primary human endothelial cells (HUVEC); actives raise or lower the signal
In short: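 Primary human umbilical vein endothelial cells were treated 24 h, and cell-surface P-selectin was then quantified by ELISA. Bidirectional fit versus DMSO; cytotoxicity checked in parallel cultures by SRB total-protein staining.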

[6] = BSK_4H_SRB: Viability Assessment in the BioMAP Diversity Plus: 4H Assay (AID 2283027); conditions: primary human endothelial cells (HUVEC);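 on AC50: curves fitted both ways versus DMSO so AC50 may be loss or gain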
In short: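 Absorbance at 560 nm of SRB-stained total protein served as the viability read-out in confluent primary human umbilical vein endothelium 24 h after chemical treatment. Curves were fitted bidirectionally against DMSO as negative control.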

[7] = BSK_BE3C_SRB: Viability Assessment in the BioMAP Diversity Plus: BE3C Assay (AID 2283028); conditions: primary human bronchial epithelial cells
In short: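 Human primary bronchial epithelial cells were exposed to test chemicals for 24 h. Total protein in parallel cultures was then measured by staining with 0.1% sulforhodamine B after 10% TCA fixation, with absorbance read at 560 nm. Activity was fitted bidirectionally against DMSO.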

[8] = read-out: Urokinase-type plasminogen activator receptor (uPAR), PLAUR (gene 5329); assay: BSK_4H_uPAR: BioMAP Diversity Plus: 4H Assay for Urokinase-type plasminogen activator receptor (uPAR) Biomarker Activity (AID 2283030); conditions: primary human endothelial cells (HUVEC); actives raise or lower the signal
In short: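 Primary human umbilical vein endothelial cells were exposed to chemical for 24 h before cell-surface uPAR was quantified by ELISA. Activity was fitted bidirectionally against the DMSO negative control baseline.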

[9] = read-out: Vascular endothelial growth factor receptor 2 (Homo sapiens) (UniProt P35968); assay: BSK_4H_VEGFRII: BioMAP Diversity Plus: 4H Assay for Vascular endothelial growth factor receptor 2 (VEGFR2) Biomarker Activity (AID 2283031); conditions: primary human endothelial cells (HUVEC); actives raise or lower the signal;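 on AC50: cell-surface VEGFR2 protein level quantified by ELISA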
In short: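 Primary human umbilical vein endothelial cells in the BioMAP 4H system were dosed with test chemical, and 24 h later VEGFRII was measured by ELISA. Activity was fitted bidirectionally against DMSO as negative control and baseline.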

[10] = read-out: Human Leukocyte Antigen - DR isotype (HLADR), HLA-DRA (gene 3122); assay: BSK_BE3C_HLADR: BioMAP Diversity Plus: BE3C Assay for Human Leukocyte Antigen - DR isotype (HLADR) Biomarker Activity (AID 2283032); conditions: primary human bronchial epithelial cells; actives raise or lower the signal
In short: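 Human primary bronchial epithelial cells (BE3C system) exposed to compound for 24 hours; cell-surface HLA-DR measured by ELISA, fitted bidirectionally relative to DMSO. Total protein by SRB in parallel cultures tracked cytotoxicity.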

[11] = read-out: Vascular cell adhesion molecule 1 (VCAM1), VCAM1 (gene 7412); assay: BSK_4H_VCAM1: BioMAP Diversity Plus: 4H Assay for Vascular cell adhesion molecule 1 (VCAM1) Biomarker Activity (AID 2283033); conditions: primary human endothelial cells (HUVEC); actives raise or lower the signal
In short: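 Primary human umbilical vein endothelial cells, 4H stimulation system, treated for 24 h; cell-surface VCAM-1 quantified by ELISA. Bidirectional fitting against DMSO; cytotoxicity tracked by SRB total-protein staining in parallel cultures.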

[12] = read-out: Interferon-gamma inducible Protein 10 (IP10), CXCL10 (gene 3627); assay: BSK_BE3C_IP10: BioMAP Diversity Plus: BE3C Assay for Interferon-gamma inducible Protein 10 (IP10) Biomarker Activity (AID 2283034); conditions: primary human bronchial epithelial cells; actives raise or lower the signal
In short: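 Primary human bronchial epithelial cells, with IP-10 measured by ELISA 24 hours after chemical dosing. Bidirectional fit against DMSO; cytotoxicity checked by SRB total protein staining in parallel cultures.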

[13] = read-out: Monokine induced gamma interferon (MIG), CXCL9 (gene 4283); assay: BSK_BE3C_MIG: BioMAP Diversity Plus: BE3C Assay for Monokine induced gamma interferon (MIG) Biomarker Activity (AID 2283035); conditions: primary human bronchial epithelial cells; actives raise or lower the signal;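 further: MIG protein measured by ELISA in BE3C cultures after 24 h of dosing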
In short: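 MIG level was determined by ELISA after 24 h chemical treatment of primary human bronchial epithelial cells. Values were fitted bidirectionally with DMSO as the negative control and activity baseline.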

[14] = read-out: Transforming growth factor beta 1 (TGFb1), TGFB1 (gene 7040); assay: BSK_BE3C_TGFb1: BioMAP Diversity Plus: BE3C Assay for Transforming growth factor beta 1 (TGFb1) Biomarker Activity (AID 2283036); conditions: primary human bronchial epithelial cells; actives raise or lower the signal
In short: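 Primary human bronchial epithelial cells dosed with chemical; TGF-b1 measured by ELISA 24 h after dosing. Bidirectional curve fitting against DMSO negative control; SRB total-protein staining in parallel cultures gauged cytotoxicity.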

[15] = read-out: Plasminogen activator inhibitor-1 (PAI1), SERPINE1 (gene 5054); assay: BSK_BE3C_PAI1: BioMAP Diversity Plus: BE3C Assay for Plasminogen activator inhibitor-1 (PAI1) Biomarker Activity (AID 2283037); conditions: primary human bronchial epithelial cells; actives raise or lower the signal
In short: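 Primary human bronchial epithelial cells (BE3C system) exposed 24 h; PAI-1 quantified by ELISA. Parallel sulforhodamine B staining of total protein flags cytotoxicity. Bidirectional fit versus DMSO.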

[16] = read-out: urokinase plasminogen activator (uPA), PLAU (gene 5328); assay: BSK_BE3C_uPA: BioMAP Diversity Plus: BE3C Assay for urokinase plasminogen activator (uPA) Biomarker Activity (AID 2283038); conditions: primary human bronchial epithelial cells; actives raise or lower the signal;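 further: uPA protein level quantified by ELISA in cell cultures; uPA read one day after compound addition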
In short: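 Human primary bronchial epithelial cells were exposed to chemical for 24 h, then uPA levels were measured by ELISA. Responses were fitted bidirectionally against DMSO as negative control and baseline. Parallel SRB staining of total protein gauged overt cytotoxicity.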

[17] = read-out: Interleukin-6 (IL6), IL6 (gene 3569); assay: BSK_CASM3C_IL6: BioMAP Diversity Plus: CASM3C Assay for Interleukin-6 (IL6) Biomarker Activity for (AID 2283040); conditions: primary human coronary artery smooth muscle cells; actives raise or lower the signal
[18] = read-out: Tissue plasminogen activator (tPA), PLAT (gene 5327); assay: BSK_BE3C_tPA: BioMAP Diversity Plus: BE3C Assay for Tissue plasminogen activator (tPA) Biomarker Activity (AID 2283041); conditions: primary human bronchial epithelial cells; actives raise or lower the signal
In short: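 Primary human bronchial epithelial cells in the BE3C system, exposed to compound for 24 h. tPA was quantified by ELISA; DMSO served as baseline, with gain or loss of signal fitted. Cytotoxicity checked in parallel cultures by SRB total-protein staining.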

[19] = read-out: Thrombomodulin, THBD (gene 7056); assay: BSK_3C_Thrombomodulin: BioMAP Diversity Plus: 3C Assay for Thrombomodulin Biomarker Activity (AID 2283029); conditions: primary human endothelial cells (HUVEC); actives raise or lower the signal
In short: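 Human umbilical vein endothelial cells were exposed to chemicals for 24 h; cell-surface thrombomodulin quantified by ELISA, with bidirectional fitting against DMSO baseline.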

[20] = read-out: Urokinase-type plasminogen activator receptor (uPAR), PLAUR (gene 5329); assay: BSK_BE3C_uPAR: BioMAP Diversity Plus: BE3C Assay for Urokinase-type plasminogen activator receptor (uPAR) Biomarker Activity (AID 2283039); conditions: primary human bronchial epithelial cells; actives raise or lower the signal;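 further: cells exposed to compound for one day before measurement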
In short: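 Primary human bronchial epithelial cells dosed for 24 h; uPAR quantified by ELISA with bidirectional fitting against DMSO. Overt cytotoxicity assessed in parallel cultures by SRB total-protein staining (0.1% SRB, 560 nm).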

Measured: AC50

Nc1cc([N+](=O)[O-])ccc1Cl
not listed: [19] | [20]
inactive: all other assays above

c1ccc2c(c1)c1cccc3ccc4cccc2c4c31
not listed: [1] | [20]
inactive: all other assays above

CCCCCCCCCCCCCCCCCC(=O)OCC(CC)CCCC (centres undefined)
active: [15] 0.25 µM
not listed: [19] | [20]
inactive: all other assays above

CCCCC(CC)COC(=O)/C=C\C(=O)OCC(CC)CCCC (centres undefined)
not listed: [19] | [20]
inactive: all other assays above

NCCNCCN
not listed: [1] | [4] | [14] | [19] | [20]
inactive: all other assays above

CC(C)(COC(=O)c1ccccc1)COC(=O)c1ccccc1
active: [2] 26.8 µM | [4] 38.9 µM | [5] 31.7 µM | [6] 23.2 µM | [9] 28.4 µM | [11] 20 µM
not listed: [1] | [19] | [20]
inactive: all other assays above

OC[C@H]1O[C@H](O[C@]2(CCl)O[C@H](CCl)[C@@H](O)[C@@H]2O)[C@H](O)[C@@H](O)[C@H]1Cl
not listed: [4] | [14] | [19]
inactive: all other assays above

CC(C)Oc1ccccc1O
not listed: [1]
inactive: all other assays above

O=C(O)c1cn(-c2ccc(F)cc2)c2cc(N3CCNCC3)c(F)cc2c1=O
not listed: [1] | [19] | [20]
inactive: all other assays above

CCc1c(C)cc(N)c(CC)c1N
not listed: [1] | [19] | [20]
inactive: all other assays above

C=CCOC(=O)CCC1CCCCC1
not listed: [4] | [14] | [20]
inactive: all other assays above

CC(C)c1ccc(C(C)C)cc1
active: [2] 30.5 µM | [4] 37.8 µM | [5] 31 µM | [6] 30.7 µM | [8] 30.9 µM | [9] 33.3 µM | [10] 30.8 µM | [11] 35.1 µM | [12] 30.9 µM | [17] 20 µM | [18] 23.3 µM
inactive: [1] | [3] | [7] | [13] | [14] | [15] | [16]
